MPTP inh: mitochondrial permeability transition pore inhibitors, primary screen, biochemical, isolated mouse mitochondria, absorbance. Ca2+ swelling absorbance, 30 min. inhibition, % at 10 µM. 1.4% of 360,000 active;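 active = inhibition of 50% or more, scaled per plate between neutral and stimulator controls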;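 also: 0% = DMSO wells given calcium and 100% = 1 mM EGTA wells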
tim10-1 inh: growth inhibitors of tim10-1 mutant yeast, primary screen, luminescence, uHTS; S. cerevisiae tim10-1 ts strain growth, BacTiter-Glo, 24 h; inhibition, % at 20 µM; 2.2% of 330,000 active; AID 463190, 2010;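 active = inhibition of at least 40%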;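 also: mutant grown at 25 °C; 0% = DMSO wells with yeast and 100% = wells holding no yeast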
tim23-1 inh: growth inhibitors of tim23-1 mutant yeast, primary screen, luminescence, uHTS; S. cerevisiae tim23-1 growth, BacTiter-Glo luminescence, 24 h; inhibition, % at 20 µM; 1.3% of 330,000 active; AID 463212, 2010;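 active = growth inhibition of the mutant yeast at or above 50%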;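 also: temperature-sensitive mutant grown at 25 °C; plate controls were DMSO-treated mutant yeast for no effect and medium wells lacking yeast for full effect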
TIM10 inh: growth inhibitors of isogenic TIM10 control yeast, primary screen, counter-screen for tim10-1 yeast inhibitor project, luminescence, uHTS; AID 463195, 2010; S. cerevisiae TIM10 strain growth, BacTiter-Glo luminescence, 24 h; inhibition, % at 10 µM; 1.4% of 330,000 active;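 active = inhibition of 40% or more at the single tested concentration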;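 also: wild-type TIM10 isogenic control strain grown at permissive 25 °C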
Mdm2 MdmX PPI: inhibitors of human Mdm2-MdmX association, primary screen, cell-based, luminescence, split luciferase, SaOS-2, uHTS; Protein Mdm4 (Homo sapiens) + E3 ubiquitin-protein ligase Mdm2 (Homo sapiens), …; SaOS-2 split-luciferase Mdm2/MdmX complementation; inhibition, % at 8 µM; 3% of 330,000 active;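 active = inhibition of at least 50% at 8 µM in the primary screen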
Target sequence (O15151 whole entry, looked up): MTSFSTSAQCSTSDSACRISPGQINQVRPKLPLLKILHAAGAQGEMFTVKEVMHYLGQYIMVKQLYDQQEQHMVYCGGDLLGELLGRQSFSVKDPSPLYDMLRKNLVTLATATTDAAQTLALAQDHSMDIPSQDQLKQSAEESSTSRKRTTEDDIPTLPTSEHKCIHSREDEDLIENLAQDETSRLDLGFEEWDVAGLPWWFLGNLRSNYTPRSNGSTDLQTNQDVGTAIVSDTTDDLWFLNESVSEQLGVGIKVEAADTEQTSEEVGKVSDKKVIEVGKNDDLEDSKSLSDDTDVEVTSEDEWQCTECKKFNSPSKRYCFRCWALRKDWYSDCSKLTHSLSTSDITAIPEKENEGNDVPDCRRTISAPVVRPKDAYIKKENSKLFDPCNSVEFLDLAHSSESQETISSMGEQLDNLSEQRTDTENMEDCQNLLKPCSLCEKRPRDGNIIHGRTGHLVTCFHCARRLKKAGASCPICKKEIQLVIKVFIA
Target sequence (Q00987 whole entry, looked up): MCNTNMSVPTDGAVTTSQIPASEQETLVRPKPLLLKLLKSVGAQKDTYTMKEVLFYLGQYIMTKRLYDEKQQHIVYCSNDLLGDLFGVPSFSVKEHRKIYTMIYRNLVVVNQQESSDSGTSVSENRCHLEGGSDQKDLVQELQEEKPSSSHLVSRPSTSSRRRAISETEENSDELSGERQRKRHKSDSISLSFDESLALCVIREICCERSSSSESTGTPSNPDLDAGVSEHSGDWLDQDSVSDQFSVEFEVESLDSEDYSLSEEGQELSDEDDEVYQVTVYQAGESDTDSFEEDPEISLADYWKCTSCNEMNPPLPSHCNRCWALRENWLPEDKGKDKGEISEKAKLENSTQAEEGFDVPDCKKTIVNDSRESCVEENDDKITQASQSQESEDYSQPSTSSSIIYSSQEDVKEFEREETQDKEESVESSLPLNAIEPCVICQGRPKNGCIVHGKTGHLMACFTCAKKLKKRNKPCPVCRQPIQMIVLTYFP
tim23-1 confirm: tim23-1 mutant yeast growth inhibitors, confirmation, luminescence, single concentration; shares compounds with tim23-1 inh; S. cerevisiae tim23-1 growth, BacTiter-Glo luminescence, 24 h; inhibition, % at 20 µM; 83% of 4,400 active; AID 463218, 2010;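 active = inhibition above about 39% in either of two replicate wells at 20 µM, limit read from the data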;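 also: temperature-sensitive tim23-1 mutant grown at 25 °C; 0% = DMSO wells with yeast and 100% = medium wells without yeast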
The depositor's hits bear a star; . = not tested or not shown. A selection: hits, their analogues and other compounds. The true share with any hit is near 6.3%.

SMILES | MPTP inh | tim10-1 inh | tim23-1 inh | TIM10 inh | Mdm2 MdmX PPI | tim23-1 confirm
Cc1cc(NC(=O)COc2ccccc2C)ccc1NC(=O)c1cccs1 | 3.0 | 21.7 | 54.4* | 19.5 | 16.8 | 63.0*
O=C(Nc1ccccc1)C1=C(Nc2ccccc2)CSC1 | 0.9 | . | . | . | . | .
CCNC(=O)C1(C)CCN(C(=O)c2ccc3snnc3c2)C1 (centres undefined) | -1.6 | . | . | . | . | .
O=C(Nc1cccc(F)c1)c1cccnc1NCCc1ccccc1 | 30.0 | 21.1 | 53.7* | 20.2 | 11.4 | 54.0*
CC1=CC(C)(C)N(C(=O)CCl)c2cc(C)ccc21 | -1.1 | 8.3 | 9.4 | 8.6 | 16.0 | .
CSCCC(C(=O)NC1CCCC1)n1c(C2CC2)nc2ccccc21 (centres undefined) | 2.3 | . | . | . | . | .
COc1ccc(OCC(=O)Nc2ccc3c(c2)CCC3)cc1 | -1.0 | 6.0 | 66.3* | 9.9 | -16.3 | 57.5*
CCOC(=O)C1(C)CCN1C(=O)c1cccs1 (centres undefined) | 0.9 | . | . | . | . | .
Cc1cc(Br)cn2c(Cc3ccsc3)c(C(C)(C)C)nc12 | -0.2 | . | . | . | . | .
Cc1ccc(C(=O)Nc2cccc(C(F)(F)F)c2)cc1NC(=O)c1nccn1C | 0.9 | 5.2 | 19.6 | 4.4 | -8.7 | .
COc1ccc(-c2cc(=O)c3c(O)c(OC)c(O)cc3o2)cc1 | -1.5 | 9.0 | 19.2 | 10.0 | -99.0 | .
COc1ccc(Cn2c(C3CCCCC3)nc3c(c(=O)c4ccccc4n3C)c2=O)cc1 | . | -7.1 | 10.0 | 4.4 | 33.0 | .
Clc1ccc(C2=NNC(=NCc3ccc4c(c3)OCO4)SC2)cc1 | 2.6 | . | . | . | . | .
O=C(Nc1ccc2nc(-c3ccc(Br)o3)[nH]c2c1)c1ccco1 | -1.5 | 6.6 | 56.8* | 37.8 | -11.6 | 66.5*
Brc1ccc2oc(-c3ccn[nH]3)cc2c1 | 4.1 | 34.0 | 65.4* | 16.7 | -65.5 | 48.2*
O=C(Nc1cccc(NC(=O)c2cccs2)c1)c1ccc(Br)o1 | 0.9 | 16.3 | 60.7* | 2.8 | 5.6 | 71.7*
Cc1ccc(Nc2nc(-c3ccc(S(=O)(=O)N4CCOCC4)cc3)cs2)cc1 | -0.7 | 13.1 | 21.8 | 21.2 | 29.3 | .
CCCCN(CC)c1nc(N)c2c(N)nc(OCC)cc2c1C#N | 10.5 | 23.3 | 56.0* | 13.4 | 42.1 | 43.9*
CC1CCCCC1NC(=O)CSc1nnc(C(F)(F)F)n1C (centres undefined) | -0.8 | . | . | . | . | .
C/C(=N\Nc1ccc(Cl)cc1)c1ccncc1 | -0.5 | 28.1 | 54.5* | 21.9 | -9.2 | -15.2
CCOCCn1ccc2c(OCC(=O)Nc3ccc(OC)c(OC)c3)cccc2c1=O | 3.9 | 12.2 | 54.3* | 4.5 | 15.9 | 5.4
Cc1ccc(NC(=O)CC2COc3ccccc3O2)cc1 (centres undefined) | 1.3 | 21.4 | 24.5 | 19.6 | -58.0 | .
COc1ccc(N2CCN(C(=O)c3cc4c(C)nc5ccccc5c4o3)CC2)cc1 | -1.0 | 21.4 | 5.3 | 13.3 | 30.5 | .
O=C(Nc1cccc(-c2ccc(N3CCCCC3)nn2)c1)c1ccc(Br)o1 | -2.6 | 37.5 | 53.5* | 19.1 | -38.9 | 58.7*
COC(=O)c1cc2ccccc2c(-c2c(O)ccc3ccccc23)c1O | 1.5 | -4.1 | 69.5* | 34.5 | -8.1 | -29.6
SMILES | MPTP inh | tim10-1 inh | tim23-1 inh | TIM10 inh | Mdm2 MdmX PPI | tim23-1 confirm
O=S1(=O)CCC(N=Cc2cc(Br)ccc2O)C1 (centres undefined) | 2.5 | 30.9 | 55.5* | 29.9 | 0.6 | 43.0*
Cc1csc2nc(O)c(C(=O)NCc3ccc4c(c3)OCO4)c(=O)n12 | -1.7 | 35.1 | 75.0* | 39.0 | 10.5 | 72.8*
Oc1c(Cl)cc(Cl)cc1/C=N/c1nccs1 | -4.1 | 23.5 | 69.2* | 32.4 | 5.5 | 53.9*
CC(=O)OCC(=O)Nc1ccc(SC(F)F)cc1 | 0.9 | 2.8 | 8.9 | 6.2 | 5.0 | .
O=C1/C(=C\c2cccnc2)Sc2ccccc21 | 2.1 | 17.0 | 52.9* | 17.0 | 23.6 | 58.9*
CC(C)NC(=O)C1(C)CCN1C(=O)c1ccc2c(c1)OCO2 (centres undefined) | -0.7 | . | . | . | . | .
COc1ccc(C(=O)COC(=O)c2cc(=O)c3ccccc3o2)c(OC)c1 | -1.2 | . | . | . | . | .
C[C@H](CO)N1C[C@H](C)[C@@H](CN(C)Cc2ccc3c(c2)OCCN3C)OCc2cnnn2CCCC1=O | -0.5 | . | . | . | . | .
Nc1cccc(-c2nc3ccc(C(=O)c4ccccc4)cc3[nH]2)c1 | 1.8 | 4.2 | 54.6* | 21.4 | -30.4 | 55.8*
O=C(NC(=S)NCc1ccc(Cl)cc1)c1ccco1 | -1.0 | 13.8 | 50.6* | -4.4 | 7.9 | 45.1*
COc1ccccc1NC(=S)NCCSc1ccc(Cl)cc1 | -0.7 | 33.0 | 54.0* | 39.5 | 16.0 | 50.2*
COC(=O)C1=C(C)N(Cc2ccccc2)C(=S)N[C@H]1c1cccc(F)c1 | -0.2 | 37.5 | 51.8* | 18.6 | 22.7 | 37.6
CC[C@@]1(C(=O)OC)N[C@H](CN(C)S(=O)(=O)c2ccc(OC)cc2)[C@@H]2C(=O)N(C)C(=O)[C@@H]21 | -1.2 | 1.2 | -4.8 | -0.7 | 6.3 | .
O=C(Nc1cccc(-c2nnc(-c3ccccc3)o2)c1)c1ccc(Br)o1 | 13.0 | 20.9 | 73.1* | 23.0 | 27.0 | 62.6*
NC(=O)c1ccc(N=Cc2c(O)ccc3ccccc23)cc1 | 3.4 | 22.1 | 57.3* | 10.9 | 43.5 | 45.0*
Cc1ccccc1Cn1c(C)c(C(=O)NCC(C)C)sc1=O | -0.3 | . | . | . | . | .
O=[N+]([O-])c1ccc(O)c2ncccc12 | -29.8 | 20.5 | 62.2* | -1.1 | 46.1 | 34.8
Cc1cccc(Oc2nc(-c3ccccn3)nc3ccccc23)c1 | 1.6 | 39.8 | 51.0* | 26.4 | 34.8 | 45.9*
CCC(=O)Nc1cc(ON=C(C)C)cc([N+](=O)[O-])c1 | 1.8 | . | . | . | . | .
COc1ccc(CCNc2oc(-c3ccccc3OC)nc2C#N)cc1 | -1.0 | 21.0 | 58.0* | 34.2 | 5.1 | 62.5*
COC(=O)[C@]12CCCCC=C1N(Cc1ccc(Cl)cc1Cl)C(=O)[C@H](CC(=O)N1CCCC1)C2 | -0.8 | . | . | . | . | .
CC(=O)c1cccc(NC(=O)Nc2ccc3c(c2)OCO3)c1 | 0.6 | 6.8 | 14.3 | -2.5 | -22.6 | .
